The target of test [1] is Glucocorticoid receptor (Homo sapiens) (UniProt P04150). In words: ATG_GR_TRANS: Attagene TRANS-FACTORIAL HepG2 Assay for human Glucocorticoid Receptor (GR) (AID 2282978; active means hit-call score of the fitted dose curve at least 0.9, where 1 is the maximum;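 further: activators score as hits since higher reporter transcript over DMSO is fitted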). The following applies: HepG2 Attagene TRANS GR reporter, mRNA transcription. Put shortly: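 HepG2 transient transfection, multiple reporter units, GAL4-UAS under NR-GAL4 chimera control. 24 h treatment. Reporter mRNA by RT-PCR/CE fluorescence, DMSO as negative control.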
Chain of Glucocorticoid receptor (Homo sapiens) (P04150 whole entry, looked up, the tested form may be a part): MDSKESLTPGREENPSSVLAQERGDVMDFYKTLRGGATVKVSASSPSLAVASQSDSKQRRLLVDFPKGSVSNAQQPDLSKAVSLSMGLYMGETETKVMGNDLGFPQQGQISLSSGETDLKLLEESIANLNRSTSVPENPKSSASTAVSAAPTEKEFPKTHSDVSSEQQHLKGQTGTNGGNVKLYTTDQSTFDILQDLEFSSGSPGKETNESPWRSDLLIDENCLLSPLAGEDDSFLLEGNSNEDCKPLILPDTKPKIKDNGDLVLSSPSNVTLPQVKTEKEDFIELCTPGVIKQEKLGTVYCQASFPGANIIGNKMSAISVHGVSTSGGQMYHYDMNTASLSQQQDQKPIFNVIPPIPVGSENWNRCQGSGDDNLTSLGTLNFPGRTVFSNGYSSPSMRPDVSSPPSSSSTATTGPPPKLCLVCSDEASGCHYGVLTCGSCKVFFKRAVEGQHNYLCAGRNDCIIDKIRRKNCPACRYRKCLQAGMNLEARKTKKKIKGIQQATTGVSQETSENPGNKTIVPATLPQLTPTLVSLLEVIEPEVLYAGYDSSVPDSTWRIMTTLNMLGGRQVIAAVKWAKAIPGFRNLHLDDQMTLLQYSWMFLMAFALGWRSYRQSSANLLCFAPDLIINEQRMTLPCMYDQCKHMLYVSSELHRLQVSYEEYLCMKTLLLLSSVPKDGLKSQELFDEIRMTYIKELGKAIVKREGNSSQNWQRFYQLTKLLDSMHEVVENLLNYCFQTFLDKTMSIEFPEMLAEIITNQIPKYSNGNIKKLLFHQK

Test [2] addresses Bile acid receptor (Homo sapiens) (UniProt Q96RI1). In words: ATG_FXR_TRANS: Attagene TRANS-FACTORIAL HepG2 Assay for Farnesoid X Receptor (FXR) (AID 2282979; active means hit-call score of the fitted dose curve at least 0.9, where 1 is the maximum;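 further: hits raise reporter mRNA above DMSO so AC50 marks FXR activation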). The conditions noted are these: HepG2 Attagene TRANS FXR-GAL4 reporter transcription. Put shortly:
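HepG2 cells were transiently transfected with GAL4-UAS reporters driven by chimeric NR-Gal4 proteins and dosed for 24 h. Reporter mRNA was quantified by RT-PCR, fluorescent labelling, HpaI digestion and capillary electrophoresis, with gain of signal scored versus DMSO.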

Test [3] addresses Oxysterols receptor LXR-beta (Homo sapiens) (UniProt P55055). In words: ATG_LXRb_TRANS: Attagene TRANS-FACTORIAL HepG2 Assay for human Liver X Receptor beta (LXRb) (AID 2282981; active means hit-call score of the fitted dose curve at least 0.9, where 1 is the maximum). The conditions noted are these: HepG2 Attagene TRANS GAL4-LXRb reporter, mRNA. The method in brief: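 Multiplexed reporter assay, HepG2, 24 h dosing. Fluorescence of labelled RT-PCR products after capillary electrophoresis gives transcript level; positive fitting direction relative to DMSO.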

The nature of test [4]: ATG_M_32_TRANS: Attagene TRANS-FACTORIAL HepG2 Assay for M32 Transcription Factor (Internal Marker) (AID 2282984; active means hit-call score of the fitted dose curve at least 0.9, where 1 is the maximum;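 further: transcript level of a background control reporter unit measured by RT-PCR and capillary electrophoresis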). The conditions noted are these: HepG2 Attagene TRANS M32 internal marker reporter. Put shortly:
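Internal-marker readout from a multiplexed transcription reporter panel. HepG2 cells were transfected with GAL4-UAS reporter units, treated 24 hours, and reporter transcript levels determined by fluorescence after RT-PCR and capillary separation.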

Test [5] concerns the target Nuclear receptor subfamily 4 group A member 2 (Homo sapiens) (UniProt P43354). Put plainly: ATG_NURR1_TRANS: Attagene TRANS-FACTORIAL HepG2 Assay for human Nuclear Receptor Related Protein 1 (NURR1) (AID 2282985; active means hit-call score of the fitted dose curve at least 0.9, where 1 is the maximum). The following applies: HepG2 Attagene TRANS reporter, mRNA readout. Put shortly:
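Endpoint: reporter mRNA increase relative to DMSO. HepG2 cells transfected with reporter units, treated 24 h; RNA processed by RT-PCR, labelling, HpaI digestion and capillary electrophoresis.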

In test [6] the target is Transcriptional activator Myb (Homo sapiens) (UniProt P10242). In words: ATG_Myb_CIS: Attagene CIS-FACTORIAL HepG2 Assay for human Myeloblastosis (Myb) Proto-Oncogene Transcription Factor (AID 2282986). The following applies: HepG2 Attagene CIS-FACTORIAL Myb reporter transcription; actives raise or lower the signal. Put shortly:
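Multiplexed cis-reporter system in HepG2: transient transfection, 24 h treatment, mRNA readout by RT-PCR and capillary electrophoresis. Both increases and decreases are scored versus DMSO negative control.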

Test [7] concerns the target Nuclear respiratory factor 1 (Homo sapiens) (UniProt Q16656). In words: ATG_NRF1_CIS: Attagene CIS-FACTORIAL HepG2 Assay for human Nuclear Respiratory Factor 1 (NRF1) Orphan Gene (AID 2282987). The conditions noted are these: HepG2 NRF1 cis-element reporter, Attagene multiplex; actives raise or lower the signal. Put shortly: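 Endogenous factor activity was captured via cis-element-driven reporter transcripts in HepG2 cells. Following 24 h chemical treatment, transcripts were quantified by RT-PCR and capillary electrophoresis.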

Test [8] can be described thus: ATG_NFI_CIS: Attagene CIS-FACTORIAL HepG2 Assay for human Nuclear Factor I (NFI) (AID 2282989). The conditions noted are these: HepG2 cis-regulatory reporter, NFI response element transcription; actives raise or lower the signal. Put shortly:
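Read-out: reporter mRNA via RT-PCR plus capillary electrophoresis with fluorescence detection. Transiently transfected HepG2 (endogenous TF activity on cis promoters), 24 h compound exposure; gain or loss of signal fitted against DMSO.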

Test [9] is described as follows: ATG_NRF2_ARE_CIS: Attagene CIS-FACTORIAL HepG2 Assay for human Nuclear Factor Erythroid 2 Related Factor 2 (NFR2) response to Antioxidant Response Elements (ARE) (AID 2282992). The following applies: HepG2 Attagene ARE/NRF2 reporter, transcription factor activity; actives raise or lower the signal. The method in brief:
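Using transiently transfected HepG2 cells exposed for 24 h, reporter mRNA levels were determined by RT-PCR with fluorescent primer extension and capillary electrophoresis, analysed for gain or loss of signal against DMSO.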

The nature of test [10]: ATG_Oct_MLP_CIS: Attagene CIS-FACTORIAL HepG2 Assay for human Octamer-Binding Transcription Factor (Oct) (AID 2282993). The conditions noted are these: HepG2 Attagene cis-factorial Oct reporter, mRNA; actives raise or lower the signal. The method in brief: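 Read-out: reporter mRNA via RT-PCR plus capillary electrophoresis of 6-FAM-labelled fragments. Transiently transfected HepG2, 24 h exposure, endogenous TF activity on cis elements. Gain or loss of signal fitted relative to DMSO.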

For test [11], the target named is Cellular tumor antigen p53 (Homo sapiens) (UniProt P04637). Put plainly: ATG_p53_CIS: Attagene CIS-FACTORIAL HepG2 Assay for human p53 Transcription Factor (AID 2282994). The following applies: HepG2 p53 cis-element reporter, Attagene mRNA; actives raise or lower the signal. Put shortly:
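In HepG2 cells, reporter transcription units under cis-regulatory promoters were transiently introduced. Following 24 h treatment, RNA was processed to labelled, digested cDNA fragments read by capillary electrophoresis; fitting was bidirectional versus DMSO.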

Test [12] in a line: BSK_3C_TissueFactor: BioMAP Diversity Plus: 3C Assay for Tissue Factor Biomarker Activity (AID 2282997). The conditions noted are these: BioMAP 3C HUVEC, tissue factor biomarker readout; actives raise or lower the signal. The method in brief: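 Tissue Factor measured by ELISA, 24 h after treatment of primary HUVEC in the BioMAP 3C setting.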
The nature of test [13]: BSK_3C_uPAR: BioMAP Diversity Plus: 3C Assay for Urokinase-type plasminogen activator receptor (uPAR) Biomarker Activity (AID 2282998). The conditions noted are these: BioMAP 3C HUVEC, uPAR biomarker ELISA; actives raise or lower the signal. Put shortly: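 HUVEC primary cells; 24 h post-dose; uPAR by ELISA; gain or loss of signal fitted bidirectionally vs DMSO baseline.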
Background: An ELISA detects its analyte on a solid surface through an enzyme-linked reagent.

A short description of test [14]: BSK_3C_VCAM1: BioMAP Diversity Plus: 3C Assay for Vascular cell adhesion molecule 1 (VCAM1) Biomarker Activity (AID 2282999). The following applies: BioMAP 3C HUVEC, VCAM1 ELISA, cytokine-stimulated; actives raise or lower the signal. Put shortly: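 HUVEC primary cells, 24 h compound exposure; VCAM-1 by ELISA; gain/loss of signal fitted bidirectionally vs DMSO baseline.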

For test [15], the target named is Oxysterols receptor LXR-alpha (Homo sapiens) (UniProt Q13133). In words: ATG_LXRa_TRANS: Attagene TRANS-FACTORIAL HepG2 Assay for human Liver X Receptor alpha (LXRa) (AID 2282980; active means hit-call score of the fitted dose curve at least 0.9, where 1 is the maximum). The following applies: HepG2 Attagene TRANS reporter, LXRa transactivation. Put shortly: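 HepG2 cells transiently transfected with GAL4-UAS reporter units for chimeric NR-Gal4 proteins, exposed to chemicals for 24 h. Reporter mRNA quantified by RT-PCR and capillary electrophoresis; gain of signal fitted relative to DMSO.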
Chain of Oxysterols receptor LXR-alpha (Homo sapiens) (Q13133 whole entry, looked up, the tested form may be a part): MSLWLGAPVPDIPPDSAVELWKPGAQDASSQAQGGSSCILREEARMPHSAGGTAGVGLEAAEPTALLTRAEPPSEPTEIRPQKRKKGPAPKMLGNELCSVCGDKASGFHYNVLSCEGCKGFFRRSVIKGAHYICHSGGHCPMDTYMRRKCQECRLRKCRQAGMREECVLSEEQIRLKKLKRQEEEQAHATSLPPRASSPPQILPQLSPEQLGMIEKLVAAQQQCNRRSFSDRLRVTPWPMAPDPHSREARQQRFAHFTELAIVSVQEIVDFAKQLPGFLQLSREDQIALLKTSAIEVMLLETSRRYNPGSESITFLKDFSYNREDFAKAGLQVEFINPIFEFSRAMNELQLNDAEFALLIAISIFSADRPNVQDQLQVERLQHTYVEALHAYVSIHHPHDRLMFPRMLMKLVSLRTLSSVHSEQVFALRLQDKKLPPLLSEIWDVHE

In test [16] the target is Hepatocyte nuclear factor 4-alpha (Homo sapiens) (UniProt P41235). In words: ATG_HNF4a_TRANS: Attagene TRANS-FACTORIAL HepG2 Assay for human Hepatocyte Nuclear Factor 4 alpha (HNF4a) (AID 2282982; active means hit-call score of the fitted dose curve at least 0.9, where 1 is the maximum). The following applies: HepG2 HNF4a transactivation reporter, mRNA readout. Put shortly: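 Endpoint reflects transcriptional activation of a GAL4-UAS reporter by an HNF4a-GAL4 chimera in transfected HepG2 cells, 24 h post-dosing. Fluorescence from RT-PCR products separated by capillary electrophoresis; DMSO baseline.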
Chain of Hepatocyte nuclear factor 4-alpha (Homo sapiens) (P41235 whole entry, looked up, the tested form may be a part): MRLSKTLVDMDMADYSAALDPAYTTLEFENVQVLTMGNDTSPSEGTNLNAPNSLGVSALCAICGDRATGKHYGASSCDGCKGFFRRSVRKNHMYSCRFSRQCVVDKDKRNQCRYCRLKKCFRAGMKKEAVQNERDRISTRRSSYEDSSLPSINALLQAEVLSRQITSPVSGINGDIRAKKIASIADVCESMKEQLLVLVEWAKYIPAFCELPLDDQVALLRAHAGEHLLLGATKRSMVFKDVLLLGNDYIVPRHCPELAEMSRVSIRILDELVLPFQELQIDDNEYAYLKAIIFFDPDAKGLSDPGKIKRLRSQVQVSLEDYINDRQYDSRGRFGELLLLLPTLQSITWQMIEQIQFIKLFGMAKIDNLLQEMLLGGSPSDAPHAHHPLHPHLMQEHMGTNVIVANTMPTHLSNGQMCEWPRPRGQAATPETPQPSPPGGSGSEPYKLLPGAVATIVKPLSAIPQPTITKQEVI

The nature of test [17]: ATG_M_06_TRANS: Attagene TRANS-FACTORIAL HepG2 Assay for M06 Transcription Factor (Internal Marker) (AID 2282983; active means hit-call score of the fitted dose curve at least 0.9, where 1 is the maximum). The conditions noted are these: HepG2 Attagene TRANS M06 internal marker reporter. The method in brief: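 mRNA levels of a reporter transcript, quantified as FAM fluorescence on capillary electrophoresis, served as readout. HepG2 cells expressing exogenous GAL4-chimera reporter constructs were exposed for 24 h. Gain of signal over DMSO was evaluated.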

Test [18] deals with Myc proto-oncogene protein (Homo sapiens) (UniProt P01106). In words: ATG_Myc_CIS: Attagene CIS-FACTORIAL HepG2 Assay for human Myelocytomatosis (Myc) Proto-Oncogene Transcription Factor (AID 2282990). The following applies: HepG2, Attagene cis-reporter transcription factor activity; actives raise or lower the signal. Put shortly:
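Transiently transfected HepG2 cells bearing cis-promoter reporter units for endogenous transcription factors; 24 h exposure. Reporter mRNA measured by RT-PCR, 6-FAM primer extension, HpaI cut and capillary electrophoresis; bidirectional fit relative to DMSO.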

A short description of test [19]: ATG_NF_kB_CIS: Attagene CIS-FACTORIAL HepG2 Assay for human Nuclear Factor Kappa B (NF-kB) (AID 2282991). The conditions noted are these: HepG2 Attagene cis-factorial NF-kB reporter mRNA; actives raise or lower the signal. Put shortly: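 After 24 h compound incubation, transfected HepG2 cells yield total RNA; reporter cDNA is PCR-amplified, end-labelled with 6-FAM, HpaI-digested and analysed on a genetic analyser. Endogenous factor activity, DMSO-referenced bidirectional fit.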

The structures appear in SMILES notation. Records with an inconclusive call do not appear. Activity calls are given as the source filed them. How the source made its calls, unless noted: active means hit-call score of the fitted dose curve at least 0.9, where 1 is the maximum; inactive means score below 0.9.

Chain of Cellular tumor antigen p53 (Homo sapiens) (P04637 whole entry, looked up, the tested form may be a part): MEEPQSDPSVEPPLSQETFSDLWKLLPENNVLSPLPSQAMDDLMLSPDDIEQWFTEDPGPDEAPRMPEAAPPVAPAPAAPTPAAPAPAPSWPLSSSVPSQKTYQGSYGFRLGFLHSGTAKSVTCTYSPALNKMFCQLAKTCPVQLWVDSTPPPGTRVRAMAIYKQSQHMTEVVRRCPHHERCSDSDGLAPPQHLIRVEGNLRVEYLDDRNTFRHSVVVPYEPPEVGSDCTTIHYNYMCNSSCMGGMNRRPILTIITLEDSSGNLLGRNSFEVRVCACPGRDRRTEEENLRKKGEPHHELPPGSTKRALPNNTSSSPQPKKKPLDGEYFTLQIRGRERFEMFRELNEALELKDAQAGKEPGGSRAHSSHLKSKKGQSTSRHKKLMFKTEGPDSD
Chain of Nuclear receptor subfamily 4 group A member 2 (Homo sapiens) (P43354 whole entry, looked up): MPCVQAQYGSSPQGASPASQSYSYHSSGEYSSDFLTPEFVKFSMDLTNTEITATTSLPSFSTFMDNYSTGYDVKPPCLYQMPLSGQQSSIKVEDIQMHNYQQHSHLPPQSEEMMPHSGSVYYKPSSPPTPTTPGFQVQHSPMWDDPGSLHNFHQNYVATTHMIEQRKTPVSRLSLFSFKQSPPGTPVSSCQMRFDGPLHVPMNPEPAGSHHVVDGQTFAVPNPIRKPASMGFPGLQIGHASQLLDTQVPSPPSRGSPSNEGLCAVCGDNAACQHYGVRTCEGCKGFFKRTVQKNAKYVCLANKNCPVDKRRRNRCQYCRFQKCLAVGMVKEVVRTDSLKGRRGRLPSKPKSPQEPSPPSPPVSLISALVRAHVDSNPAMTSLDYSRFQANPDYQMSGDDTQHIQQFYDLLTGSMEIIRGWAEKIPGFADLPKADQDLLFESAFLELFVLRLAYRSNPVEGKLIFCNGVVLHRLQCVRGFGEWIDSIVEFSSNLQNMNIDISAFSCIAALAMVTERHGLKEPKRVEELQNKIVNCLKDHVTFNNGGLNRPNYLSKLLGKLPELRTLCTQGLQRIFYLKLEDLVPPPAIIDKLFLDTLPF
Chain of Transcriptional activator Myb (Homo sapiens) (P10242 whole entry, looked up): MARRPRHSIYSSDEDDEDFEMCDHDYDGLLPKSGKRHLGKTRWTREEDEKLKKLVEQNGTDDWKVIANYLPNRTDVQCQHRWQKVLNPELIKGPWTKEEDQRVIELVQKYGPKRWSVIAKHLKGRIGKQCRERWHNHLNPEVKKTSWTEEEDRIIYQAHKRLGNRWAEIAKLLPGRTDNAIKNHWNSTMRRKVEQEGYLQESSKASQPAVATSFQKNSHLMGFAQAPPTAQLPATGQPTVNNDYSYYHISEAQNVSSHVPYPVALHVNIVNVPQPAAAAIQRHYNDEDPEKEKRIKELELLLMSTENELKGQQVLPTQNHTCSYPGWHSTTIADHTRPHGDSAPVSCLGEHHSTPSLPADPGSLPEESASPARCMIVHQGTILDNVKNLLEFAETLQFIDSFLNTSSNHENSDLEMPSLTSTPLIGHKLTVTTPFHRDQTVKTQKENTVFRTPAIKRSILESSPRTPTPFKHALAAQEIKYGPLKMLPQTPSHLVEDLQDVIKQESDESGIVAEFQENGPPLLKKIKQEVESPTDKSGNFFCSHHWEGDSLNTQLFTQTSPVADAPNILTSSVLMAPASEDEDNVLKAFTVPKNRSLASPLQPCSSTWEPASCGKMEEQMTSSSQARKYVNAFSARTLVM
Chain of Oxysterols receptor LXR-beta (Homo sapiens) (P55055 whole entry, looked up, the tested form may be a part): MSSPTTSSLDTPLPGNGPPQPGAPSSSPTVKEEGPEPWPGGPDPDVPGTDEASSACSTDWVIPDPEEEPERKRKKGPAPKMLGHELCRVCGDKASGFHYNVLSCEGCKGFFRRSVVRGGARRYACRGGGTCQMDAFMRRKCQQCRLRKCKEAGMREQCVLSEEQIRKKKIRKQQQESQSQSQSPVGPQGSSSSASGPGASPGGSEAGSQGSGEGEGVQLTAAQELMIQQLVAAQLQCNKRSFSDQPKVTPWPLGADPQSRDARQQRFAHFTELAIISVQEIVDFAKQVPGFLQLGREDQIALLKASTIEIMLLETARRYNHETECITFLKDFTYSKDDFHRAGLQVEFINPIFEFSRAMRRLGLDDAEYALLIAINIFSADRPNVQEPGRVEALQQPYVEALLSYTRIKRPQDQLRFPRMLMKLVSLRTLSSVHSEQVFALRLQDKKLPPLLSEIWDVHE
Chain of Nuclear respiratory factor 1 (Homo sapiens) (Q16656 whole entry, looked up): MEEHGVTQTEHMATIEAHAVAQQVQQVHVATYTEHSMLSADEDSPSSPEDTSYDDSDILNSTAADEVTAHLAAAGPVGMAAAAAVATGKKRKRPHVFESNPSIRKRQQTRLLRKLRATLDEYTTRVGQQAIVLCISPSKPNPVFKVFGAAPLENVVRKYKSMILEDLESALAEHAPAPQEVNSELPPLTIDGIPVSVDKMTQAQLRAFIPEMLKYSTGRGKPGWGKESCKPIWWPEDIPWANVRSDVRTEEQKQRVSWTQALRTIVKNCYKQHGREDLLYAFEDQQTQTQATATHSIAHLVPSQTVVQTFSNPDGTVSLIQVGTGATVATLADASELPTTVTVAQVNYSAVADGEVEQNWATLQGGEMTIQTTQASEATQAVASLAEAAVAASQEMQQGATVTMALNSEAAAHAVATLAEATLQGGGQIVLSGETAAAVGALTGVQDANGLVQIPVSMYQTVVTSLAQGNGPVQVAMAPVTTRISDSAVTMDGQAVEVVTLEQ
Chain of Bile acid receptor (Homo sapiens) (Q96RI1 whole entry, looked up, the tested form may be a part): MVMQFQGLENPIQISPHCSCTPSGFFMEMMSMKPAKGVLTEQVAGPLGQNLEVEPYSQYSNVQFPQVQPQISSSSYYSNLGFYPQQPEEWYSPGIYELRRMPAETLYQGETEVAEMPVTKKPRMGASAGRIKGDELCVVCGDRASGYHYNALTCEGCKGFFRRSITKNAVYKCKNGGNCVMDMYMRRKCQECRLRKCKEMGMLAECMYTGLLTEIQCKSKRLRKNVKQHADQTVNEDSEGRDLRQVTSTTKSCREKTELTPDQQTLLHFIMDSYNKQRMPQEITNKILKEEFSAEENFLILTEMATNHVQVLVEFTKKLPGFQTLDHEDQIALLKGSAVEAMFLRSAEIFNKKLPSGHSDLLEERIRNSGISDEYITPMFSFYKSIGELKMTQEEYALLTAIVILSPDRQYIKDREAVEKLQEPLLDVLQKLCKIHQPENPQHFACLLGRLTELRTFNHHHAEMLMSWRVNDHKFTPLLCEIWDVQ

The AC50 is the concentration at which the activity in the assay is half-maximal. On to `CCCCSP(=O)(SCCCC)SCCCC`, for which the compound was classed as inactive in test [1], in [2], in test [3], in [4], in [5] and in test [7]. Moreover, the compound was classed as inactive in test [8], in test [11], in test [12] and in test [14]. The AC50 in [6] is 83.3 µM (active); in test [9] it was 18.3 µM (active); in test [10], 11.8 µM (active); in test [13], 28.7 µM (active).
For `CSC1=N[C@@](C)(c2ccccc2)C(=O)N1Nc1ccccc1`, the result in [1], in test [15], in test [3], in test [16], in [17] and in test [4] was inactive. Also, the compound was called inactive in test [5], in test [6], in test [7], in [8], in test [11] and in test [14]. Besides, the half-maximal activity concentration (AC50) is 10.7 µM (active) in test [10], 1.68 µM (active) in test [12] and 7.46 µM (active) in test [13].
Turning to `CNC(=O)Oc1cccc2c1OC(C)(C)O2`, the outcome in test [2], in test [15], in test [3], in test [17], in [4] and in test [6] was inactive. For the same compound, the result in test [7], in test [18], in test [19], in test [12] and in test [13] was inactive. For the same compound, the AC50 in test [8] was 50 µM (active); in [9] it was 37 µM (active); in test [10] it was 38.5 µM (active); in [11] it was 6.08 µM (active); in test [14], 28.5 µM (active).
On to `O=C(O)c1cc(Oc2ccc(C(F)(F)F)cc2Cl)ccc1[N+](=O)[O-]`, for which the result in [1], in test [3], in test [16], in [4], in test [6] and in test [7] was inactive. Moreover, the compound was classed as inactive in test [19], in [10], in test [12] and in test [14]. In addition, the AC50 in [13] was 29.2 µM (active).
As to `CC(=NC#N)N(C)Cc1ccc(Cl)nc1`, the outcome in test [15], in [3], in test [16], in test [17], in test [4] and in [5] was inactive. Also, the compound was classed as inactive in test [6], in test [7], in test [19], in [9], in [10] and in test [11]. Further, the outcome in test [12], in test [13] and in test [14] was inactive.
`CON=C(C(=O)OC)c1ccccc1CON=C(C)c1cccc(C(F)(F)F)c1`: the compound was classed as inactive in test [15], in [3], in [16], in test [4], in test [6] and in test [7]. In addition, the result in test [8], in test [18], in test [11], in test [12], in test [13] and in [14] was inactive. In addition, the AC50 in test [19] is 73.1 µM (active); in [9], 15.7 µM (active); in [10] it was 13.5 µM (active).
For `CCC(=O)Nc1ccc(Cl)c(Cl)c1`, the call in [15], in [3], in test [16], in test [17], in test [4] and in test [5] was inactive. Further, the compound was classed as inactive in test [6], in test [7], in test [10], in test [11], in test [12] and in test [13]. Also, the outcome in [14] was inactive.
As for `CCOP(=S)(OCC)Oc1ccc([N+](=O)[O-])cc1`, the result in test [1], in [3], in test [16], in test [17], in test [5] and in test [6] was inactive. The result in test [7], in test [8], in test [19], in test [11], in test [12] and in test [13] was inactive. Further, in test [14], the result was inactive. Besides, the AC50 in test [9] is 23.5 µM (active); in test [10], 50 µM (active).

Values taken from PubChem BioAssay (EPA / NIEHS).
